Experimental data as given in PubChem BioAssay (EPA / NIEHS).
Calls of active or inactive are those of the source. Rule for the calls: active = hit-call score of the fitted dose curve at least 0.9, where 1 is the maximum; inactive = score below 0.9.

Columns and labels:
[1] = BSK_BT_PBMCCytotoxicity: PBMC Cytotoxicity Assessment in the BioMAP Diversity Plus: BT Assay (AID 2284225); conditions: primary human B cells with PBMC;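 note: PBMC viability measured by Alamar Blue dye reduction fluorescence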
Summary of the method: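 75,000 cells/well; cpd 1 h → SEB + TSST-1 (20 ng/mL final each) → 90 h → Alamar Blue 6 h → fluor. 546/580 nm. DMSO = neg. control/baseline.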

[2] = read-out: Secreted IgG (sIgG), gene 3500; assay: BSK_BT_sIgG: BioMAP Diversity Plus: BT Assay for Secreted IgG (sIgG) Biomarker Activity (AID 2284226); conditions: primary human B cells with PBMC
Summary of the method: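 Secreted IgG from a human primary B cell–PBMC co-culture was measured by ELISA 24 hours after dosing, with DMSO defining baseline activity.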

[3] = BSK_BT_Bcell_Proliferation: Viability Assessment in the BioMAP Diversity Plus: BT Assay for B cell Proliferation (AID 2284227); conditions: primary human B cells with PBMC
Summary of the method: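 Human B cells co-cultured with PBMC were dosed with test chemicals and relative cell number was quantified by SRB staining at 72 h. Cells were fixed in 10% TCA, stained with 0.1% SRB and read at 560 nm. Activity was fitted in the positive direction against DMSO.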

[4] = read-out: Interleukin 6 (IL6), IL6 (gene 3569); assay: BSK_BT_xIL6: BioMAP Diversity Plus: BT Assay for Interleukin 6 (IL6) Biomarker Activity (AID 2284228); conditions: primary human B cells with PBMC
Summary of the method: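 Chemical added to human B cell/PBMC co-culture → 24 h → supernatant IL-6 by Luminex xMAP → fit vs DMSO baseline, upward direction.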

[5] = read-out: Interleukin 17A (IL17A), IL17A (gene 3605); assay: BSK_BT_xIL17A: BioMAP Diversity Plus: BT Assay for Interleukin 17A (IL17A) Biomarker Activity (AID 2284229); conditions: primary human B cells with PBMC
Summary of the method: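 Chemicals were added to a human B cell and PBMC co-culture. After 24 h, secreted IL-17A was measured with Luminex xMAP. Curves were fitted in the positive direction, with DMSO wells as baseline.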

[6] = read-out: Tumor necrosis factor (Homo sapiens) (UniProt P01375); assay: BSK_BT_xTNFa: BioMAP Diversity Plus: BT Assay for Tumor necrosis factor alpha (TNF-alpha) Biomarker Activity (AID 2284230); conditions: primary human B cells with PBMC
Summary of the method: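 B cells with PBMC in co-culture, dosed and sampled at 24 h; secreted TNF-alpha measured by Luminex xMAP bead assay. Activity fitted in the gain direction against DMSO as negative control and baseline.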

[7] = read-out: Vascular cell adhesion molecule 1 (VCAM1), VCAM1 (gene 7412); assay: BSK_MyoF_VCAM1: BioMAP Diversity Plus: MyoF Assay for Vascular cell adhesion molecule 1 (VCAM1) Biomarker Activity (AID 2284231); conditions: primary human lung fibroblasts
Summary of the method: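 Steps: fibroblasts from human lung exposed to compound; biomarker quantified by ELISA at 24 h; values analysed for upward change over the DMSO baseline.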

Chain of Tumor necrosis factor (Homo sapiens) (P01375 whole entry, looked up): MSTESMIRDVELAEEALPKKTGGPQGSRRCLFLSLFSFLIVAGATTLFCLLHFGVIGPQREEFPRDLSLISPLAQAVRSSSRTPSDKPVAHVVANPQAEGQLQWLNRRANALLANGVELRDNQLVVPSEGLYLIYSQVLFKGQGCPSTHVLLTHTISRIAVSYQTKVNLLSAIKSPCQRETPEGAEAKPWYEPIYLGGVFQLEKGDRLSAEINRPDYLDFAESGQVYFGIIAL

With `O=C(NO)c1ccccc1` the outcome [1] was “inactive”, the outcome [2] was “inactive” and the outcome [3] was “inactive”. The AC50 [4] was 4.24 µM (active), the AC50 [5] was 8.55 µM (active) and the AC50 [6] was 19.2 µM (active). For the same compound, the outcome [7] was “inactive”.

For `O=C(NCc1ncc(C(F)(F)F)cc1Cl)c1c(Cl)cccc1Cl`, the outcome [1] was “inactive”, the AC50 [2] was 9.52 µM (active) and the AC50 [3] was 20 µM (active). For the same compound, the AC50 [4] was 20 µM (active), the AC50 [5] was 15.5 µM (active) and the AC50 [6] was 20 µM (active). For the same compound, the outcome [7] was “inactive”.

For `CC(C)(C)c1ccc(O)c(O)c1`, the AC50 [1] was 25.2 µM (active), the AC50 [2] was 31.4 µM (active) and the AC50 [3] was 29.1 µM (active). For the same compound, the AC50 [4] was 25.3 µM (active), the AC50 [5] was 16.5 µM (active) and the AC50 [6] was 31.5 µM (active). The AC50 [7] was 31.5 µM (active).

For `CCOC(=O)CN[C@@H](C(=O)N1CC[C@H]1C(=O)NCc1ccc(/C(N)=N/O)cc1)C1CCCCC1`, the outcome [1] was “inactive”, the outcome [2] was “inactive” and the outcome [3] was “inactive”. For the same compound, the outcome [4] was “inactive”, the outcome [5] was “inactive” and the outcome [6] was “inactive”. For the same compound, the outcome [7] was “inactive”.

For `Clc1ccc(Nc2nnc(Cc3ccncc3)c3ccccc23)cc1`, the outcome [1] was “inactive”, the AC50 [2] was 6.52 µM (active) and the outcome [3] was “inactive”. The AC50 [4] was 8.4 µM (active), the outcome [5] was “inactive” and the outcome [6] was “inactive”. The outcome [7] was “inactive”.

In the case of `CCCCCc1ccc(O)cc1`, the outcome [1] is reported as “inactive”, the AC50 [2] is reported as 20 µM (active) and the outcome [3] is reported as “inactive”. For the same compound, the outcome [4] was “inactive”, the outcome [5] was “inactive” and the outcome [6] was “inactive”. For the same compound, the AC50 [7] was 26.9 µM (active).

With `O=C1c2ccc(O)c(O)c2C(=O)c2c(O)ccc(O)c21` the outcome [1] was “inactive”, the outcome [2] was “inactive” and the outcome [3] was “inactive”. For the same compound, the outcome [4] was “inactive”, the outcome [5] was “inactive” and the outcome [6] was “inactive”. For the same compound, the outcome [7] was “inactive”.

For `O=S(=O)(O)C(F)(F)C(F)(F)C(F)(F)C(F)(F)C(F)(F)C(F)(F)C(F)(F)C(F)(F)C(F)(F)C(F)(F)F`, the outcome [1] was “inactive”, the outcome [2] was “inactive” and the outcome [3] was “inactive”. The outcome [4] was “inactive”, the outcome [5] was “inactive” and the outcome [6] was “inactive”. The outcome [7] was “inactive”.

For `COc1cccc(O)c1`, the outcome [1] was “inactive”, the outcome [2] was “inactive” and the outcome [3] was “inactive”. For the same compound, the outcome [4] was “inactive”, the outcome [5] was “inactive” and the outcome [6] was “inactive”. For the same compound, the outcome [7] was “inactive”.

With `CC[N+](CC)(CC)Cc1ccccc1` the outcome [1] was “inactive”, the outcome [2] was “inactive” and the outcome [3] was “inactive”. The outcome [4] was “inactive”, the outcome [5] was “inactive” and the outcome [6] was “inactive”. The outcome [7] was “inactive”.

In the case of `COCN(COC)c1nc(N(COC)COC)nc(N(COC)COC)n1`, the outcome [1] is reported as “inactive”, the outcome [2] is reported as “inactive” and the outcome [3] is reported as “inactive”. For the same compound, the outcome [4] was “inactive”, the outcome [5] was “inactive” and the outcome [6] was “inactive”. The outcome [7] was “inactive”.

For `COC1=CC(=O)C[C@@H](C)[C@]12Oc1c(Cl)c(OC)cc(OC)c1C2=O`, the outcome [1] was “inactive”, the AC50 [2] was 30.9 µM (active) and the AC50 [3] was 37.3 µM (active). For the same compound, the outcome [4] was “inactive”, the outcome [5] was “inactive” and the AC50 [6] was 20 µM (active). The outcome [7] was “inactive”.

In the case of `NC(=NCCCCCCN=C(N)/N=C(\N)Nc1ccc(Cl)cc1)/N=C(\N)Nc1ccc(Cl)cc1`, the AC50 [1] is reported as 13.7 µM (active), the AC50 [2] is reported as 2.87 µM (active) and the AC50 [3] is reported as 9.19 µM (active). For the same compound, the AC50 [4] was 8.83 µM (active), the AC50 [5] was 4.09 µM (active) and the AC50 [6] was 8.79 µM (active). The AC50 [7] was 4.99 µM (active).

For `Cc1cccc2c1ccc1ccccc12`, the outcome [1] was “inactive”, the AC50 [2] was 26.6 µM (active) and the outcome [3] was “inactive”. The AC50 [4] was 0.157 µM (active), the outcome [5] was “inactive” and the outcome [6] was “inactive”. The outcome [7] was “inactive”.

With `C=CC(=C)CC/C=C(\C)CCC=C(C)C` the outcome [1] was “inactive”, the outcome [2] was “inactive” and the outcome [3] was “inactive”. The outcome [4] was “inactive”, the outcome [5] was “inactive” and the outcome [6] was “inactive”. For the same compound, the outcome [7] was “inactive”.

For `C=COC(=O)C(C)(C)CCCCCC`, the outcome [1] was “inactive”, the outcome [2] was “inactive” and the outcome [3] was “inactive”. The outcome [4] was “inactive”, the outcome [5] was “inactive” and the outcome [6] was “inactive”. The AC50 [7] was 31 µM (active).

With `CCCCC(CC)C(=O)OCCOCCOCCOCCOC(=O)C(CC)CCCC` (stereo unspecified) the outcome [1] was “inactive”, the AC50 [2] was 25.2 µM (active) and the AC50 [3] was 28.4 µM (active). The AC50 [4] was 0.016 µM (active), the outcome [5] was “inactive” and the AC50 [6] was 0.016 µM (active). The outcome [7] was “inactive”.

For `O=C1OC2(c3ccccc31)c1cc(I)c(O)c(I)c1Oc1c2cc(I)c(O)c1I`, the outcome [1] was “inactive”, the outcome [2] was “inactive” and the outcome [3] was “inactive”. For the same compound, the outcome [4] was “inactive”, the outcome [5] was “inactive” and the outcome [6] was “inactive”. The AC50 [7] was 9.09 µM (active).

For `CN(C)c1ccc(C(=C2C=CC(=[N+](C)C)C=C2)c2ccccc2)cc1`, the AC50 [1] was 0.993 µM (active), the AC50 [2] was 0.227 µM (active) and the AC50 [3] was 0.248 µM (active). For the same compound, the AC50 [4] was 1.13 µM (active), the AC50 [5] was 0.28 µM (active) and the AC50 [6] was 0.805 µM (active). For the same compound, the AC50 [7] was 0.0764 µM (active).

In the case of `CC1=NN(c2ccccc2)C(=O)C1`, the outcome [1] is reported as “inactive”, the outcome [2] is reported as “inactive” and the outcome [3] is reported as “inactive”. The AC50 [4] was 3.91 µM (active), the outcome [5] was “inactive” and the outcome [6] was “inactive”. For the same compound, the outcome [7] was “inactive”.

With `Cc1ccc(N=Nc2c(O)ccc3ccccc23)c(C)c1` the outcome [1] was “inactive”, the AC50 [2] was 10 µM (active) and the outcome [3] was “inactive”. For the same compound, the outcome [4] was “inactive”, the outcome [5] was “inactive” and the outcome [6] was “inactive”. For the same compound, the outcome [7] was “inactive”.

For `COc1cc(OC)nc(NC(=O)NS(=O)(=O)Nc2ccccc2C(=O)N(C)C)n1`, the outcome [1] was “inactive”, the outcome [2] was “inactive” and the outcome [3] was “inactive”. The outcome [4] was “inactive”, the outcome [5] was “inactive” and the outcome [6] was “inactive”. For the same compound, the outcome [7] was “inactive”.

For `Cc1ccc(C(=O)c2ccccc2)cc1`, the outcome [1] was “inactive”, the outcome [2] was “inactive” and the outcome [3] was “inactive”. The outcome [4] was “inactive”, the outcome [5] was “inactive” and the outcome [6] was “inactive”. For the same compound, the AC50 [7] was 31.4 µM (active).
